Drawing on article PMC12820563, “FoxP3 forms a head-to-head dimer in vivo and stabilizes its multimerization on adjacent microsatellites”, this text covers binding signal for 31 sequences.

In all, about 16,000 sequences were measured (“rpm ratio (pull-down/input)”: median about 0.94, highest 2% from about 1.7 on). Shown is part of a subset that was picked to be rich in the highest values.

The test deals with T1, MBP-FoxP1dN (Mus musculus, UniProt P58462 326-579).
T1 sequence: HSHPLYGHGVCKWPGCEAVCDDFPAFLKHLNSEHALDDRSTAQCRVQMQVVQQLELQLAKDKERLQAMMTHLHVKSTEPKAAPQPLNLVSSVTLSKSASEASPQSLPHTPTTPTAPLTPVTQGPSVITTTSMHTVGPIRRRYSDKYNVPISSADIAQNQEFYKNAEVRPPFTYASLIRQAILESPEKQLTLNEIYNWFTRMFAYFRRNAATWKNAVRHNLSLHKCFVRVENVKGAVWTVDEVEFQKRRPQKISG
Nature of the test: PD-seq (MBP pull-down with sequencing); 20 mM Tris-HCl pH 7.5, 100 mM NaCl, 1.5 mM MgCl2, 0.4 uM protein, 0.1 uM dsDNA library, 30 min, room temperature, amylose pull-down; high values mean tight binding. To be noted: protein: recombinant; tags: His6-MBP; chain copies: 2; dsDNA, one strand shown. The method, boiled down:
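Binding is the reads-per-million enrichment of pull-down relative to input, pooled across replicates. For this, 0.4 µM His6-MBP-tagged mouse FoxP3 or FoxP1 fragment lacking the N-terminus, made in E. coli, was incubated with 0.1 µM Klenow-filled double-stranded degenerate DNA library for 30 min at room temperature in Tris pH 7.5 buffer with NaCl and MgCl2. Complexes bound to amylose resin were washed three times before proteinase K released the DNA for PCR barcoding and Illumina sequencing.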
As to “GATGATTGTTCTCCCAGCTGATGAATTCGCGTATTCGAGTAAACAAATTTTCCTAATCTTTCTGTTCAAGCGCCATCTAC”, the binding signal was 0.979 RPM ratio (pull-down/input).

Take “GATGATTGTTCTCCCAGCTGATGAATTGTGAAGCTCGAGTAAACAAATTTTCCTAATCTTTCTGTTCAAGCGCCATCTAC”: the binding signal was 0.905 RPM ratio (pull-down/input).

“GATGATTGTTCTCCCAGCTGATGAATTGGTTATTTCGAGTAAACAAATTTTCCTAATCTTTCTGTTCAAGCGCCATCTAC”: the binding signal is 1.13 RPM ratio (pull-down/input).

On to “GATGATTGTTCTCCCAGCTGATGAATTTTTTGTATCGAGTAAACAAATTTTCCTAATCTTTCTGTTCAAGCGCCATCTAC”, for which the binding signal is 1.26 RPM ratio (pull-down/input).

Regarding “GATGATTGTTCTCCCAGCTGATGAATTGTAAACATCGAGTAAACAAATTTTCCTAATCTTTCTGTTCAAGCGCCATCTAC”, the binding signal is 2.78 RPM ratio (pull-down/input).

With “GATGATTGTTCTCCCAGCTGATGAATTGCAACATTCGAGTAAACAAATTTTCCTAATCTTTCTGTTCAAGCGCCATCTAC”, the binding signal was 1.75 RPM ratio (pull-down/input).

As for “GATGATTGTTCTCCCAGCTGATGAATTCTTAGTATCGAGTAAACAAATTTTCCTAATCTTTCTGTTCAAGCGCCATCTAC”, the binding signal is 0.963 RPM ratio (pull-down/input).

As for “GATGATTGTTCTCCCAGCTGATGAATTAATGCGCTCGAGTAAACAAATTTTCCTAATCTTTCTGTTCAAGCGCCATCTAC”, the binding signal is 1.26 RPM ratio (pull-down/input).

Consider “GATGATTGTTCTCCCAGCTGATGAATTCGATTGCTCGAGTAAACAAATTTTCCTAATCTTTCTGTTCAAGCGCCATCTAC”, for which the binding signal was 0.842 RPM ratio (pull-down/input).

With “GATGATTGTTCTCCCAGCTGATGAATTCCATTACTCGAGTAAACAAATTTTCCTAATCTTTCTGTTCAAGCGCCATCTAC”, the binding signal was 0.874 RPM ratio (pull-down/input).

In the case of “GATGATTGTTCTCCCAGCTGATGAATTCCAAGTATCGAGTAAACAAATTTTCCTAATCTTTCTGTTCAAGCGCCATCTAC”, the binding signal is 0.949 RPM ratio (pull-down/input).

With “GATGATTGTTCTCCCAGCTGATGAATTCTTTAAGTCGAGTAAACAAATTTTCCTAATCTTTCTGTTCAAGCGCCATCTAC”, the binding signal is 0.837 RPM ratio (pull-down/input).

Regarding “GATGATTGTTCTCCCAGCTGATGAATTAGTTAGTTCGAGTAAACAAATTTTCCTAATCTTTCTGTTCAAGCGCCATCTAC”, the binding signal was 0.968 RPM ratio (pull-down/input).

“GATGATTGTTCTCCCAGCTGATGAATTTTGAATATCGAGTAAACAAATTTTCCTAATCTTTCTGTTCAAGCGCCATCTAC”: the binding signal is 1.07 RPM ratio (pull-down/input).

Take “GATGATTGTTCTCCCAGCTGATGAATTATTCTTATCGAGTAAACAAATTTTCCTAATCTTTCTGTTCAAGCGCCATCTAC”: the binding signal was 1.08 RPM ratio (pull-down/input).

As to “GATGATTGTTCTCCCAGCTGATGAATTTTTGGTGTCGAGTAAACAAATTTTCCTAATCTTTCTGTTCAAGCGCCATCTAC”, the binding signal is 0.926 RPM ratio (pull-down/input).

Take “GATGATTGTTCTCCCAGCTGATGAATTATTGCCATCGAGTAAACAAATTTTCCTAATCTTTCTGTTCAAGCGCCATCTAC”: the binding signal is 1.24 RPM ratio (pull-down/input).

Take “GATGATTGTTCTCCCAGCTGATGAATTCGCGCAGTCGAGTAAACAAATTTTCCTAATCTTTCTGTTCAAGCGCCATCTAC”: the binding signal is 0.818 RPM ratio (pull-down/input).

Take “GATGATTGTTCTCCCAGCTGATGAATTAGTAGTGTCGAGTAAACAAATTTTCCTAATCTTTCTGTTCAAGCGCCATCTAC”: the binding signal was 1 RPM ratio (pull-down/input).

With “GATGATTGTTCTCCCAGCTGATGAATTTCCCCATTCGAGTAAACAAATTTTCCTAATCTTTCTGTTCAAGCGCCATCTAC”, the binding signal was 0.898 RPM ratio (pull-down/input).

Turning to “GATGATTGTTCTCCCAGCTGATGAATTTGATGTGTCGAGTAAACAAATTTTCCTAATCTTTCTGTTCAAGCGCCATCTAC”, the binding signal is 1.16 RPM ratio (pull-down/input).

As for “GATGATTGTTCTCCCAGCTGATGAATTGTGTATTTCGAGTAAACAAATTTTCCTAATCTTTCTGTTCAAGCGCCATCTAC”, the binding signal is 1.75 RPM ratio (pull-down/input).

For “GATGATTGTTCTCCCAGCTGATGAATTGTAATACTCGAGTAAACAAATTTTCCTAATCTTTCTGTTCAAGCGCCATCTAC”, the binding signal was 1.04 RPM ratio (pull-down/input).

As for “GATGATTGTTCTCCCAGCTGATGAATTGTTGCTCTCGAGTAAACAAATTTTCCTAATCTTTCTGTTCAAGCGCCATCTAC”, the binding signal was 1.39 RPM ratio (pull-down/input).

“GATGATTGTTCTCCCAGCTGATGAATTACTTTGGTCGAGTAAACAAATTTTCCTAATCTTTCTGTTCAAGCGCCATCTAC”: the binding signal was 0.952 RPM ratio (pull-down/input).

Consider “GATGATTGTTCTCCCAGCTGATGAATTATGATTATCGAGTAAACAAATTTTCCTAATCTTTCTGTTCAAGCGCCATCTAC”, for which the binding signal is 1.51 RPM ratio (pull-down/input).

In the case of “GATGATTGTTCTCCCAGCTGATGAATTTTATGTATCGAGTAAACAAATTTTCCTAATCTTTCTGTTCAAGCGCCATCTAC”, the binding signal is 1.71 RPM ratio (pull-down/input).

For the sequence “GATGATTGTTCTCCCAGCTGATGAATTATTGTCATCGAGTAAACAAATTTTCCTAATCTTTCTGTTCAAGCGCCATCTAC”, the binding signal was 1.86 RPM ratio (pull-down/input).

With “GATGATTGTTCTCCCAGCTGATGAATTAGACCTTTCGAGTAAACAAATTTTCCTAATCTTTCTGTTCAAGCGCCATCTAC”, the binding signal is 0.881 RPM ratio (pull-down/input).

In the case of “GATGATTGTTCTCCCAGCTGATGAATTAACAAGGTCGAGTAAACAAATTTTCCTAATCTTTCTGTTCAAGCGCCATCTAC”, the binding signal was 1 RPM ratio (pull-down/input).

In the case of “GATGATTGTTCTCCCAGCTGATGAATTTGGGCCATCGAGTAAACAAATTTTCCTAATCTTTCTGTTCAAGCGCCATCTAC”, the binding signal was 0.878 RPM ratio (pull-down/input).
